The record followed here is PubChem BioAssay (EPA / NIEHS).

In general, AC50 refers to the concentration at which the activity in the assay is half-maximal.

For experiment [1], the target named is Paired box protein Pax-6 (Homo sapiens) (UniProt P26367). Put plainly: ATG_Pax6_CIS: Attagene CIS-FACTORIAL HepG2 Assay for human Paired Box 6 (PAX6) (AID 2282956). The conditions noted are these: HepG2 CIS-FACTORIAL PAX6 reporter transcription, RNA readout; actives raise or lower the signal. A digest of the protocol: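 Fluorescent RT-PCR products separated by capillary electrophoresis report PAX6-linked promoter mRNA in HepG2 cells 24 h post-dose. Curves fitted bidirectionally, DMSO as negative control.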

Experiment [2] is described as follows: ATG_PXRE_CIS: Attagene CIS-FACTORIAL HepG2 Assay for human Pregnane X Receptor Element (PXRE) (AID 2282957). The conditions noted are these: HepG2 Attagene CIS-FACTORIAL PXRE reporter, mRNA; actives raise or lower the signal. A digest of the protocol:
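After a 24 h chemical incubation, total RNA from transfected HepG2 cells was reverse-transcribed and reporter cDNA amplified, FAM-labeled, HpaI-digested and sized by capillary electrophoresis. DMSO served as baseline for bidirectional curve fitting.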

Experiment [3] in a line: ATG_Sox_CIS: Attagene CIS-FACTORIAL HepG2 Assay for human SRY-box transcription factor (SOX) (AID 2282960). The conditions noted are these: HepG2 Attagene cis-factorial SOX reporter, mRNA; actives raise or lower the signal. A digest of the protocol:
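HepG2 cells transiently transfected with cis-element-driven multiple reporter transcription units, dosed 24 h; reporter mRNA measured by RT-PCR, FAM labelling, HpaI digestion and capillary electrophoresis. Bidirectional fit versus DMSO baseline.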

Experiment [4] has as its target Transcription factor Sp1 (Homo sapiens) (UniProt P08047). Put plainly: ATG_Sp1_CIS: Attagene CIS-FACTORIAL HepG2 Assay for human Specificity Protein 1 (Sp1) (AID 2282961). The conditions noted are these: HepG2 Sp1 cis-reporter transcription, actives raise or lower the signal. A digest of the protocol: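 HepG2 cells transiently transfected with multiple reporter transcription units driven by cis-regulatory elements; Sp1-responsive reporter mRNA measured 24 h after dosing by RT-PCR and capillary electrophoresis fluorescence, fitted bidirectionally against DMSO baseline.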

A short description of experiment [5]: ATG_SREBP_CIS: Attagene CIS-FACTORIAL HepG2 Assay for human Sterol Regulatory Element Binding (SREBP) (AID 2282962). The conditions noted are these: HepG2 Attagene cis-factorial SREBP reporter, mRNA; actives raise or lower the signal. A digest of the protocol: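 Endogenous factor activity is measured in HepG2 through multiplexed reporter units under cis-element control. Following a 24 h incubation, reporter transcripts are reverse-transcribed, PCR-amplified and sized by capillary electrophoresis; activity is fitted in both directions relative to DMSO.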

Experiment [6] deals with Signal transducer and activator of transcription 3 (Homo sapiens) (UniProt P40763). The experiment in a line: ATG_STAT3_CIS: Attagene CIS-FACTORIAL HepG2 Assay for human Signal Transducer and Activator of Transcription 3 (STAT3) (AID 2282963). The conditions noted are these: HepG2, Attagene cis-factorial STAT3 reporter transcription; actives raise or lower the signal. A digest of the protocol:
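Fluorescence intensity of 6-FAM-labelled reporter fragments, separated by capillary electrophoresis after RT-PCR, gave the signal. Cells were HepG2 transfected with cis-element reporter units and treated 24 h; fitting was bidirectional relative to DMSO.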

Experiment [7] is described as follows: ATG_TA_CIS: Attagene CIS-FACTORIAL HepG2 Assay for human TA Basal Promoter (AID 2282964). The conditions noted are these: HepG2 Attagene CIS-factorial TA basal promoter reporter; actives raise or lower the signal. A digest of the protocol: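 Read-out: fluorescent reporter-transcript fragments resolved by capillary electrophoresis after RT-PCR and HpaI digestion. Source: HepG2 cells carrying transiently transfected multi-reporter cis constructs, treated 24 h. Endpoint fitted bidirectionally relative to DMSO.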

The nature of experiment [8]: ATG_TCF_b_cat_CIS: Attagene CIS-FACTORIAL HepG2 Assay for human T-Cell-Factor with beta-catenin (TCF/b-cat) (AID 2282965). The conditions noted are these: HepG2 TCF/beta-catenin cis-reporter transcription, actives raise or lower the signal. A digest of the protocol: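 HepG2 cells transiently transfected with cis-promoter-driven multiplexed reporter units; reporter mRNA measured 24 h after dosing by RT-PCR, FAM labelling, HpaI digestion and capillary electrophoresis. Bidirectional fitting relative to DMSO baseline.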

Experiment [9] is described as follows: ATG_TAL_CIS: Attagene CIS-FACTORIAL HepG2 Assay for human TAL Basal Promoter (AID 2282966).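 Note: background control endpoint measuring basal TAL promoter reporter mRNA not a specific factor.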 The conditions noted are these: HepG2 Attagene cis-factorial TAL promoter reporter; actives raise or lower the signal. A digest of the protocol: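 Basal-promoter background-control endpoint from a multiplexed HepG2 reporter panel. Cells were exposed 24 h, then reporter mRNA was read by RT-PCR/CE fluorescence and fitted in both directions relative to DMSO.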

A short description of experiment [10]: ATG_TGFb_CIS: Attagene CIS-FACTORIAL HepG2 Assay for human Transforming Growth Factor (TGF) (AID 2282967). The conditions noted are these: HepG2 Attagene CIS TGFb reporter, mRNA transcription; actives raise or lower the signal. A digest of the protocol: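 Transient MRTU transfection of HepG2 (FuGene 6). Dose 24 h. TriZol RNA, oligo(dT) RT, PCR, 6-FAM primer extension, HpaI cut, CE. Bidirectional fit, DMSO = baseline.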

For experiment [11], the target named is Steroid hormone receptor ERR1 (Homo sapiens) (UniProt P11474). Put plainly: ATG_ERRa_TRANS: Attagene TRANS-FACTORIAL HepG2 Assay for human Estrogen-Related Receptor alpha (ERRa) (AID 2282971; active = hit-call score of the fitted dose curve at least 0.9, where 1 is the maximum). The conditions noted are these: HepG2 Attagene TRANS reporter, ERRa transactivation. A digest of the protocol: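 HepG2 cells transiently transfected with GAL4-UAS reporter units and chimeric NR-Gal4 constructs; after 24 hour compound incubation, reporter mRNA quantified by RT-PCR, fluorescent labelling and capillary electrophoresis, gain of signal versus DMSO.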

For experiment [12], the target named is X-box-binding protein 1 (Homo sapiens) (UniProt P17861). Put plainly: ATG_Xbp1_CIS: Attagene CIS-FACTORIAL HepG2 Assay for human X-box Binding Protein 1 (XBP1) (AID 2282972). The conditions noted are these: HepG2 XBP1 cis-element reporter, Attagene multiplex; actives raise or lower the signal. A digest of the protocol:
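Multiplexed cis-reporter readout in transfected HepG2 liver cells. Exposure lasted 24 hours. Activity in either direction was fitted against DMSO as negative control and baseline.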

The nature of experiment [13]: ATG_GAL4_TRANS: Attagene TRANS-FACTORIAL HepG2 Assay for GAL4 (Internal Marker) (AID 2282976; active = hit-call score of the fitted dose curve at least 0.9, where 1 is the maximum). The conditions noted are these: HepG2 Attagene TRANS GAL4 internal marker reporter. A digest of the protocol: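 Background-control readout: GAL4-UAS reporter transcript in transiently transfected HepG2 cells after 24 h compound exposure. Measured by RT-PCR, 6-FAM primer extension, HpaI digest and capillary electrophoresis; gain-of-signal fit versus DMSO.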

The target in experiment [14] is Estrogen-related receptor gamma (Homo sapiens) (UniProt P62508). The experiment in a line: ATG_ERRg_TRANS: Attagene TRANS-FACTORIAL HepG2 Assay for human Estrogen-Related Receptor gamma (ERRg) (AID 2282977; active = hit-call score of the fitted dose curve at least 0.9, where 1 is the maximum;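 note: hits increase reporter signal over DMSO so potencies reflect activators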). The conditions noted are these: HepG2 Attagene TRANS reporter, ERRg transactivation. A digest of the protocol:
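Induction of reporter transcripts through a chimeric NR-Gal4 protein is quantified in transfected human HepG2 liver cells after 24 h chemical exposure, using RT-PCR with capillary electrophoresis detection and DMSO as baseline.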

Experiment [15] can be described thus: ATG_RORE_CIS: Attagene CIS-FACTORIAL HepG2 Assay for human RAR-related Orphan Receptor Element (RORE) (AID 2282959). The conditions noted are these: HepG2 Attagene cis-factorial RORE reporter, mRNA; actives raise or lower the signal. A digest of the protocol:
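HepG2 cells transiently transfected with multiple cis-element reporter transcription units, exposed to chemical for 24 h. Reporter mRNA quantified by RT-PCR, 6-FAM primer-extension labeling, HpaI digestion and capillary electrophoresis; bidirectional fit versus DMSO baseline.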

Experiment [16] can be described thus: ATG_VDRE_CIS: Attagene CIS-FACTORIAL HepG2 Assay for human Vitamin D Receptor Element (VDRE) (AID 2282968). The conditions noted are these: HepG2 VDRE cis-reporter transcription, actives raise or lower the signal. A digest of the protocol:
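Compounds were applied for 24 h to HepG2 cells transfected with promoter-regulated reporter units. Total RNA was reverse-transcribed, and reporter amplicons were fluorescently labelled and sized by capillary electrophoresis.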

Experiment [17] deals with Nuclear receptor subfamily 1 group I member 3 (Homo sapiens) (UniProt Q14994). The experiment in a line: ATG_CAR_TRANS: Attagene TRANS-FACTORIAL HepG2 Assay for human Constitutive Androstane Receptor (CAR) (AID 2282969; active = hit-call score of the fitted dose curve at least 0.9, where 1 is the maximum;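 note: activators raise reporter mRNA above DMSO so AC50 marks induction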). The conditions noted are these: HepG2 Attagene TRANS-FACTORIAL CAR reporter. A digest of the protocol: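 Transiently transfected HepG2, multiplex TRANS reporters (CAR-Gal4 chimera driving GAL4-UAS reporter). 24 h dosing. Readout: reporter transcript by RT-PCR + capillary electrophoresis, fluorescence intensity; positive direction vs DMSO.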

Experiment [18] deals with Estrogen receptor (Homo sapiens) (UniProt P03372). The experiment in a line: ATG_ERa_TRANS: Attagene TRANS-FACTORIAL HepG2 Assay for human Estrogen Receptor alpha (ERa) (AID 2282970; active = hit-call score of the fitted dose curve at least 0.9, where 1 is the maximum). The conditions noted are these: HepG2 Attagene TRANS ERa GAL4 reporter, mRNA. A digest of the protocol:
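Gal4-fusion ERa transactivation, measured as reporter transcript level in transiently transfected HepG2 cells. Exposure 24 h; RT-PCR plus capillary electrophoresis with fluorescence detection.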

Experiment [19] is described as follows: ATG_M_19_TRANS: Attagene TRANS-FACTORIAL HepG2 Assay for M19 Transcription Factor (Internal Marker) (AID 2282974; active = hit-call score of the fitted dose curve at least 0.9, where 1 is the maximum). The conditions noted are these: HepG2 Attagene TRANS-FACTORIAL M19 internal marker reporter. A digest of the protocol: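 HepG2 cells transiently transfected with multiple GAL4-UAS reporter transcription units were exposed to chemicals for 24 h. Reporter mRNA was read by RT-PCR, 6-FAM primer extension, HpaI digestion and capillary electrophoresis; gain of signal fitted relative to DMSO.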

Inconclusive results are not listed. Activity calls are given as the source filed them. Rule for the calls, unless noted: active = hit-call score of the fitted dose curve at least 0.9, where 1 is the maximum; inactive = score below 0.9.

Sequence of Paired box protein Pax-6 (Homo sapiens) (P26367 whole entry, looked up): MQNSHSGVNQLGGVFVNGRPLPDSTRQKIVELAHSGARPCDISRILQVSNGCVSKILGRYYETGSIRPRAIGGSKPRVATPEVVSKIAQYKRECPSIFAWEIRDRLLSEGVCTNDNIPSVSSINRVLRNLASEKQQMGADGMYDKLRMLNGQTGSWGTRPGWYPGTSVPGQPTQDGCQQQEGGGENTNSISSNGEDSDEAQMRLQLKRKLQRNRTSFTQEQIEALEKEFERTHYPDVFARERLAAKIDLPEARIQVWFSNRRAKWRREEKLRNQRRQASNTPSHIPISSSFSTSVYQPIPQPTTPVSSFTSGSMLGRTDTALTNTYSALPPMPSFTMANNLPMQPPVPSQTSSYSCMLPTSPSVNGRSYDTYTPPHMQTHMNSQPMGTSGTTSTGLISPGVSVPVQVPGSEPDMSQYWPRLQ
Sequence of Nuclear receptor subfamily 1 group I member 3 (Homo sapiens) (Q14994 whole entry, looked up, the tested form may be a part): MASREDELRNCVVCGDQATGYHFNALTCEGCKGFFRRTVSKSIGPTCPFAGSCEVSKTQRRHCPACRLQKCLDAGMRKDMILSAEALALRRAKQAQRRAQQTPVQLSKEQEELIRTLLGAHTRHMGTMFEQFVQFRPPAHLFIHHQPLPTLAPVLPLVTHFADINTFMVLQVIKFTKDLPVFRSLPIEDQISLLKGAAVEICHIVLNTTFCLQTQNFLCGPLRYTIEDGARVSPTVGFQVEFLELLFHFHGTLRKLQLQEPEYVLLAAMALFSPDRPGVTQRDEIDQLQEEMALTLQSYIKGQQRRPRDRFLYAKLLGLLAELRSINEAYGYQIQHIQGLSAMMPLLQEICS
Sequence of Signal transducer and activator of transcription 3 (Homo sapiens) (P40763 whole entry, looked up, the tested form may be a part): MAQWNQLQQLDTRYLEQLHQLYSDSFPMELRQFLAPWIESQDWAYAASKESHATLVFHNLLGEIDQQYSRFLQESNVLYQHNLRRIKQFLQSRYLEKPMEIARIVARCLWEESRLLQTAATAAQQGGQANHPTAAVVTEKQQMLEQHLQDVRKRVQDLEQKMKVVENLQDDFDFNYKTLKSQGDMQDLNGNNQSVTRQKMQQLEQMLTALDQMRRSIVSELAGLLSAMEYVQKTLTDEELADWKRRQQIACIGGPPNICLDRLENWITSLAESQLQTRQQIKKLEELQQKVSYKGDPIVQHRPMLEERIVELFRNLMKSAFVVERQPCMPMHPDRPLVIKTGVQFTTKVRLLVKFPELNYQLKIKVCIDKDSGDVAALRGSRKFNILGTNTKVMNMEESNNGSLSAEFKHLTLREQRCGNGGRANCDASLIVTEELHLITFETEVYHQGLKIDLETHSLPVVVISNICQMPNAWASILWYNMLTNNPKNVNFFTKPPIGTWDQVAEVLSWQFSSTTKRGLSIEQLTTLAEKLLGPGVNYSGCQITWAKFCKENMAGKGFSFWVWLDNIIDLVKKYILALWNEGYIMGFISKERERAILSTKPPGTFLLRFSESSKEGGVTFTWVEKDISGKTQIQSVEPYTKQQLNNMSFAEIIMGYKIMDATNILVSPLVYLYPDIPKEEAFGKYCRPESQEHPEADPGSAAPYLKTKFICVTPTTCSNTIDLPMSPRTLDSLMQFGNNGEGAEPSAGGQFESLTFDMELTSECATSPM
Sequence of Transcription factor Sp1 (Homo sapiens) (P08047 whole entry, looked up): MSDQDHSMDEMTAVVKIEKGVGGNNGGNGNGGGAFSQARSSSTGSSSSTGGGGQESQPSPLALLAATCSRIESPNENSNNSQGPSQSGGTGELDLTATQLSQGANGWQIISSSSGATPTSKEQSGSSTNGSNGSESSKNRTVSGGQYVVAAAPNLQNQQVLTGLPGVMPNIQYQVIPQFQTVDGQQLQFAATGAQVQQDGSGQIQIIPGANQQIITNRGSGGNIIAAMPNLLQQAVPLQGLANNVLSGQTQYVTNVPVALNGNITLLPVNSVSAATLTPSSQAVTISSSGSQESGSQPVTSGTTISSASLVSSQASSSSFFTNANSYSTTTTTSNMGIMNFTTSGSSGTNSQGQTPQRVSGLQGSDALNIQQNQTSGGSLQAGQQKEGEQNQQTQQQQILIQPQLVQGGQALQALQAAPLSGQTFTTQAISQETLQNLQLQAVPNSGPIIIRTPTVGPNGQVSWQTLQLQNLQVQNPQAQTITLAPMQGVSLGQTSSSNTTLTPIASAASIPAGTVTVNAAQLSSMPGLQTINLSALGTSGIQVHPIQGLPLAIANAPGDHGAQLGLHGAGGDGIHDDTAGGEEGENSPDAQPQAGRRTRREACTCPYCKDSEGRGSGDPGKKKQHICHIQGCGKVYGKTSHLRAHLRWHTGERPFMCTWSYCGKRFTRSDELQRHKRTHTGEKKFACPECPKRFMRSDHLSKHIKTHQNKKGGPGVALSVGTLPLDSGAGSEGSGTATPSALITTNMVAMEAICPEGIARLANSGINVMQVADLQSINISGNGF
Sequence of X-box-binding protein 1 (Homo sapiens) (P17861 whole entry, looked up): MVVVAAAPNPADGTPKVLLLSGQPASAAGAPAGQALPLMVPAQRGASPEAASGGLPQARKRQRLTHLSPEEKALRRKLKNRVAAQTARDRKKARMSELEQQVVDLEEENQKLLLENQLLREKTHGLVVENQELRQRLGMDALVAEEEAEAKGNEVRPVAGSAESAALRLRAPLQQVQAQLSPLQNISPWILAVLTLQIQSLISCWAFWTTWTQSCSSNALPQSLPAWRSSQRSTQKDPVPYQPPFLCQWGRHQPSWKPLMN
Sequence of Estrogen-related receptor gamma (Homo sapiens) (P62508 whole entry, looked up, the tested form may be a part): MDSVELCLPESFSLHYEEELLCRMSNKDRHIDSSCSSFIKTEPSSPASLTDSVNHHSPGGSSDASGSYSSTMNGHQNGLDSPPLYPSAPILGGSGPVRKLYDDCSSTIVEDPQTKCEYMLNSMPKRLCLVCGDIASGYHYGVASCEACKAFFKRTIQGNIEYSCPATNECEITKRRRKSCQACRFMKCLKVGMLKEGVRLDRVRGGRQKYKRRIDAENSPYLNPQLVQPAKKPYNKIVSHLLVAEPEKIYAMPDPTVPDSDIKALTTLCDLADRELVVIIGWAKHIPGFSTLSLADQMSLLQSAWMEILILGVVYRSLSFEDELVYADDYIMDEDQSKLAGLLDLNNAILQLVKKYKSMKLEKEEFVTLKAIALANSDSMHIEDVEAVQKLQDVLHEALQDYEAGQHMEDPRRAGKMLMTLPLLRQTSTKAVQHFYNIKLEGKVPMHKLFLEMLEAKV
Sequence of Steroid hormone receptor ERR1 (Homo sapiens) (P11474 whole entry, looked up, the tested form may be a part): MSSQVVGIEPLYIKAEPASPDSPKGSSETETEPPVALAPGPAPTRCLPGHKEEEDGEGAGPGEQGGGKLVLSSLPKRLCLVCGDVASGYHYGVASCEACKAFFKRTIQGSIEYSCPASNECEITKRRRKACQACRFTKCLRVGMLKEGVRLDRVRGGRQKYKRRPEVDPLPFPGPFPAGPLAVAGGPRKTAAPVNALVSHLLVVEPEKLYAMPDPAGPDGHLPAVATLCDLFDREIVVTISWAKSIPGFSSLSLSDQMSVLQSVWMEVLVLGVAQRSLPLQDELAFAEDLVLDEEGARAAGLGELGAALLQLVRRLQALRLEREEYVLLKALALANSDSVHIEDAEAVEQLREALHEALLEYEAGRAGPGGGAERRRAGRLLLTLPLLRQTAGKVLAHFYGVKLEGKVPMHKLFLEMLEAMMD
Sequence of Estrogen receptor (Homo sapiens) (P03372 whole entry, looked up, the tested form may be a part): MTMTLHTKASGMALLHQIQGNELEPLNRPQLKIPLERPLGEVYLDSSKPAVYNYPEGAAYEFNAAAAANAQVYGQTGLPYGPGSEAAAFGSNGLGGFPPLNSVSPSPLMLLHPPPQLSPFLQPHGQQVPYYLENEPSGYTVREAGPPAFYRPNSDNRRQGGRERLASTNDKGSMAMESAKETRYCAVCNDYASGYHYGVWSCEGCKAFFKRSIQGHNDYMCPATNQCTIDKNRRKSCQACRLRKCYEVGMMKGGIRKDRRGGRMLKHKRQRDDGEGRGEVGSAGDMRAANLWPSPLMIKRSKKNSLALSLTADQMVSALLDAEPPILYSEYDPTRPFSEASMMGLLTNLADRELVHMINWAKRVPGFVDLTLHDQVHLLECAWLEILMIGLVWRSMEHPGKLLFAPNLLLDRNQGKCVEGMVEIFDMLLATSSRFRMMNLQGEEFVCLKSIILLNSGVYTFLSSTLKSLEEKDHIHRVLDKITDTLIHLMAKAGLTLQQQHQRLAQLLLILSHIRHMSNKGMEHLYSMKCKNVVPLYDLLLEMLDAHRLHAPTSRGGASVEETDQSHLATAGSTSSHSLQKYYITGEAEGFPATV

For `CC[C@]12CCCN3CCc4c(n(c5ccccc45)[C@@](O)(C(=O)OC)C1)[C@@H]32`, the outcome in experiment [1], in [3], in experiment [4], in experiment [5], in [6] and in experiment [7] was inactive. Besides, the compound was called inactive in experiment [8], in experiment [9], in experiment [10], in experiment [11], in [12] and in [13]. Also, in experiment [14], the result was inactive. Also, in experiment [2], the AC50 was 7.96 µM (active).

On to `Cc1c(N(C)C)c(=O)n(-c2ccccc2)n1C`, for which the call in [1], in experiment [15], in experiment [3], in experiment [6], in [7] and in experiment [8] was inactive. The call in [9], in experiment [10], in experiment [16], in experiment [17] and in experiment [13] was inactive. For the same compound, the AC50 in experiment [2] was 153 µM (active).

In the case of `COC(=O)c1ccc(C)cc1`, the compound was classed as inactive in experiment [1], in [15], in experiment [4], in experiment [5], in experiment [6] and in experiment [8]. Besides, the call in experiment [9], in experiment [10], in experiment [16], in [17], in [18] and in [12] was inactive. Further, the outcome in experiment [13] was inactive. Further, the AC50 in experiment [2] was 11.1 µM (active).

Regarding `CC(C)(CO)[N+](=O)[O-]`, the compound was classed as inactive in experiment [1], in experiment [2], in experiment [3], in [4], in experiment [5] and in [6]. In addition, the outcome in [8], in experiment [9], in experiment [10], in [16], in experiment [17] and in experiment [12] was inactive. The call in [19] and in experiment [13] was inactive.

On to `Cc1ncc([N+](=O)[O-])n1C`, for which the result in [1], in experiment [3], in experiment [4], in [5], in [6] and in experiment [7] was inactive. The call in experiment [8], in [9], in experiment [10], in experiment [16], in experiment [17] and in experiment [18] was inactive. Also, the compound was classed as inactive in [19], in experiment [13] and in experiment [14]. Further, the AC50 in [2] was 53.2 µM (active).

On to `CCCCCCCCCCCCCCCC(=O)O`, for which the outcome in experiment [1], in experiment [3], in experiment [4], in experiment [5], in [6] and in experiment [7] was inactive. The result in experiment [8], in experiment [9], in [10], in experiment [16], in [17] and in experiment [12] was inactive. The result in experiment [13] was inactive. In experiment [2], the AC50 is 25.3 µM (active).

As to `OC[C@H]1O[C@H](O[C@]2(CCl)O[C@H](CCl)[C@@H](O)[C@@H]2O)[C@H](O)[C@@H](O)[C@H]1Cl`, the outcome in experiment [1], in experiment [2], in [3], in experiment [4], in experiment [5] and in experiment [6] was inactive. For the same compound, the compound was called inactive in experiment [7], in experiment [8], in experiment [9], in [10], in [16] and in experiment [12]. Also, the compound was called inactive in [19] and in experiment [13].

Consider `CC(C)(C#N)c1cc(Cn2cncn2)cc(C(C)(C)C#N)c1`, for which the outcome in experiment [1], in experiment [15], in [3], in experiment [5], in experiment [6] and in [7] was inactive. Further, the result in experiment [8], in experiment [9], in experiment [10], in experiment [11] and in experiment [12] was inactive. Further, the AC50 in experiment [2] is 14.8 µM (active).
